An excerpt weighted towards active compounds, which were near 7.3% of everything screened.
FMDV antiviral: High Throughput Screening for Foot and Mouth Disease Virus Antivirals. FMDV antiviral cell-based qHTS. Potency, µM (titrated, usually from 57.9 µM), actives largely listed as inhibitors. hit rate 1.2% among 410,000. AID 1159524, 2015; calls by dose curve; tested in HEK293T cells; further: read-out not given here; nearly all actives have a fitted effect of over 45% in size
Vaccinia Venus: qHTS for Stage-Specific Inhibitors of Vaccinia Orthopoxvirus: Venus Reporter Primary qHTS; Potency, µM (titrated, usually from 36.5 µM), most hits filed as inhibitors; hit rate 0.46% among 330,000; Vaccinia virus Venus reporter expression, fluorescence; AID 720580, 2013; calls by dose curve; tested in A549 cells; further: nearly all actives have a fitted effect of over 30% in size
HCMV antiviral: qHTS Assay for inhibitors of the human cytomegalovirus (HCMV); HFF cells, HCMV-luciferase reporter, 72 h; active compounds read low; activity change, negative = inhibition, % at 57.5 µM; hit rate 4.5% among 410,000; AID 1259415, 2018; in the data active means activity change below about -60%; inconclusive means no clear call, values can overlap the other calls; inactive means above about -39%
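After 16 h attachment at 37C, HFF cells received test compound and HCMV-luciferase (1 PFU/cell); reporter luminescence read 72 h later, data normalized against buffer-only and known inhibitor Salinomycin.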
HCV inhibitor: qHTS Assay for Inhibitors of Hepatitis C Virus (HCV). Huh7.5.1 HCVcc-Cre infection, luciferase reporter, 44 h. Potency, µM (highest dose often 41.8 µM), usual class: inhibitors. hit rate 3.4% among 340,000; active means well fitted inhibition curve with a large enough effect; inconclusive means small, poorly fitted or top-dose-only effect, or another doubt; inactive means no such curve, though single readings can be large or run the other way
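Infectious HCV cell culture screen: compound-treated cells (1,000/well, pre-plated 4 h) are infected with HCVcc-Cre at roughly 0.5 moi and grown 44 h. Infection is quantified by luciferase signal after 15 min substrate incubation at room temperature.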
Vaccinia mCherry: qHTS for Stage-Specific Inhibitors of Vaccinia Orthopoxvirus: mCherry Reporter Primary qHTS; Vaccinia virus mCherry reporter infection, fluorescence; Potency, µM (titrated, usually from 36.5 µM), usual class: inhibitors; hit rate 0.63% among 310,000; AID 720579, 2013; calls by dose curve; tested in A549 cells; further: nearly all actives have a fitted effect of over 35% in size
Each line names hits and unclear results; the compound was inactive in the other large screens.

O=C(Cn1nc2c(cc1=O)CCCC2)Nc1ccccc1C(F)(F)F	none (no result: HCV inhibitor)
CCn1c(=O)n(CC)c2cc(N3CCCC3)c(NC(=O)c3cc(Br)ccc3OC)cc21	FMDV antiviral inconclusive, HCMV antiviral -69.8, HCV inhibitor inconclusive (no result: Vaccinia Venus, Vaccinia mCherry)
C/C=C1\NC(=O)[C@H](CC(N)=O)N(C)C(=O)C([C@@H](C)O)NC(=O)C(CCCc2ccc(OC)cc2)NC(=O)[C@H](C(C)C)NC(=O)/C(=C\C)NC(=O)[C@H](O)[C@@H](C[C@@H](O)CCCCCCC)NC(=O)[C@H](C)NC(=O)CN(C)C(=O)[C@H](CCC(N)=O)NC1=O (some centres not stated)	Vaccinia Venus inconclusive, Vaccinia mCherry inconclusive
O=C(NCCc1ccccc1)C1CCN(c2nc3ccccc3o2)CC1	none (no result: Vaccinia Venus, Vaccinia mCherry)
CCOCCN1CCN(C2c3ccccc3CSc3ccccc32)CC1 (configuration not stated)	HCMV antiviral inconclusive, HCV inhibitor 22.4µM
CC(=O)Nc1ccc(C(=O)OCC(=O)N(c2ccccc2)C2CCS(=O)(=O)C2)cc1 (configuration not stated)	none (no result: Vaccinia Venus, Vaccinia mCherry)
COc1ccc(OC)c(S(=O)(=O)N2CCC(C(=O)Nc3cc(C)ccc3C)CC2)c1	HCMV antiviral -93.1 (no result: FMDV antiviral)
COc1cccc(N2CCN(S(=O)(=O)c3cc(-c4cc(C)no4)ccc3C)CC2)c1	FMDV antiviral inconclusive (no result: HCV inhibitor)
Cc1cc(F)ccc1-c1cc(C(=O)NC2CCCCC2)[nH]n1	none (no result: HCV inhibitor)
Cc1ccc(CNC(=O)c2cccc(Nc3nc4ccccc4n4nnnc34)c2)cc1	Vaccinia Venus 7.9µM, Vaccinia mCherry 6.3µM (no result: HCV inhibitor)
COc1ccccc1-c1c(C)nn2c(N3CCN(c4cccc(Cl)c4)CC3)cc(C)nc12	none (no result: HCV inhibitor)
COCCN(CCOC)C(=O)c1cc2c(=O)n3ccccc3nc2n1C	none (no result: HCV inhibitor)
Cc1ccc(NC(=O)c2ccccc2)cc1-n1cnnn1	HCMV antiviral -73.2
Nc1ncnc2c1ncn2[C@@H]1O[C@H](C(=O)N[C@H](CO)Cc2ccc(O)cc2)[C@@H](O)[C@H]1O	none (no result: HCV inhibitor)
CC(C)(C)c1ccc(C(=O)Nc2ccc(Oc3cccnc3)nc2)cc1	FMDV antiviral 35µM, Vaccinia Venus inconclusive, HCMV antiviral -66, HCV inhibitor 2.8µM
CCn1c(=O)n(CC)c2cc(N3CCCCC3)c(NC(=O)Nc3cc(Cl)ccc3OC)cc21	HCMV antiviral inconclusive (no result: HCV inhibitor)
COc1ccc(OC)c(N2C(=O)c3cccnc3C2=O)c1	none
COc1ccc2c(c1)-c1c(sn(-c3ccccc3)c1=S)C(C)(C)N2	FMDV antiviral inconclusive, HCMV antiviral inconclusive, HCV inhibitor inconclusive
COC(=O)[C@]1(C#N)CC(=O)N([C@H](C)[C@@H](O)c2ccccc2)[C@@H]1c1ccccc1	none (no result: FMDV antiviral, Vaccinia Venus, HCV inhibitor, Vaccinia mCherry)
COCCCNC(=O)/C=C/c1ccc(Cl)cc1Cl	none
O=C(CCN=C1NS(=O)(=O)c2ccccc21)Nc1ccc(Cl)cc1F	none (no result: Vaccinia Venus, Vaccinia mCherry)
Cc1ccc(-c2nn(-c3ccccc3)cc2C(=O)N2CCN(c3ccccn3)CC2)cc1	Vaccinia Venus inconclusive, HCV inhibitor 11.2µM
O=C(/C=C/c1ccc(F)cc1)NNC(=O)CCN1CCN(Cc2ccccc2)CC1	Vaccinia Venus inconclusive, HCMV antiviral -96.2, Vaccinia mCherry 11.2µM
Cc1cc(C)c(S(C)(=O)=O)c(S(=O)(=O)c2ccc(Cl)cc2)n1	HCMV antiviral -98
COc1ccc(-c2cnnc(N/N=C/c3ccc(O)cc3)n2)cc1	HCMV antiviral -70.9
OC1(c2cccnc2)CCN(Cc2ccc3c(c2)CN(Cc2cc(F)ccc2F)CCO3)CC1	none (no result: HCMV antiviral, HCV inhibitor)
Cc1ccc(Cn2c(SCc3ccc(C(=O)NC4CCCC4)cc3)nc3ccncc32)cc1	FMDV antiviral inconclusive, Vaccinia Venus inconclusive, HCMV antiviral -74.1, Vaccinia mCherry inconclusive (no result: HCV inhibitor)
O=C(CN1C(=O)c2ccccc2S1(=O)=O)c1ccccc1	FMDV antiviral inconclusive, HCMV antiviral -65.2 (no result: Vaccinia mCherry)
CCCCCCOc1ccc(/C(C)=N/NC2=NCCN2)cc1[N+](=O)[O-]	HCMV antiviral inconclusive, HCV inhibitor 32µM (no result: Vaccinia Venus, Vaccinia mCherry)
CCOc1ccc(NC(=O)CN(C)C(=O)CC2CCCC2)cc1OCC	none (no result: Vaccinia Venus, Vaccinia mCherry)
Cc1ccc(O)c(CNc2cnc3ccccc3c2)c1	HCV inhibitor inconclusive, Vaccinia mCherry 12.6µM
Cc1cc(-n2c(C)cc(C(=O)CSc3ncnc4ccccc34)c2C)no1	FMDV antiviral 12.6µM, HCMV antiviral -78.3, HCV inhibitor 2.82µM (no result: Vaccinia Venus, Vaccinia mCherry)
C=C1C(=O)[C@]23C[C@H]1CCC2[C@]1(C)C(=O)CC[C@@](C)(C(=O)O)C1C[C@@H]3O (some centres not stated)	FMDV antiviral 35µM, Vaccinia Venus inconclusive, Vaccinia mCherry inconclusive (no result: HCV inhibitor)
